For 36 molecules, Potency results are on record in PubChem BioAssay (NCATS).

Inconclusive results are not listed. Entries that show only a call come without a potency. Calls of active or inactive are those of the source. Unless noted, calls come from the whole dose curve.

A short description of one experiment: Primary qHTS for small molecule stabilizers of the endoplasmic reticulum resident proteome: Secreted ER Calcium Modulated Protein (SERCaMP) assay (AID 1508630; active = well fitted inhibition curve with a large enough effect). The following applies: SH-SY5Y GLuc-SERCaMP (Gaussia luciferase released on ER calcium loss) secretion, thapsigargin, luminescence; series mostly up to 38.4 µM. The essentials:
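The SH-SY5Y reporter protocol was run at 3 concentrations up to 38.3 uM (primary) or 11 concentrations (follow-up): 16 h compound, 100 nM thapsigargin for 4 h, then extracellular luciferase luminescence.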
A general note: qHTS replaces the single test concentration by a dilution series.
On to `CC[C@H](c1ccc(O)cc1)[C@@H](CC)c1ccc(O)cc1`, for which the Potency entry was “inactive”.

With `NC(N)=NCc1cccc(I)c1`, the Potency entry was “inactive”.

As to `CCc1oc2ccccc2c1C(=O)c1cc(Br)c(O)c(Br)c1`, the Potency entry is “inactive”.

Consider `O[C@@H](c1cc(C(F)(F)F)nc2c(C(F)(F)F)cccc12)[C@H]1CCCCN1`, for which the Potency entry was “inactive”.

`NC(=O)n1c(O)c(C(=O)c2cccs2)c2cc(Cl)ccc21`: the Potency entry is “inactive”.

In the case of `CCOC(=O)[C@H](CCc1ccccc1)N[C@@H](C)C(=O)N1[C@H](C(=O)O)C[C@H]2CCCC[C@@H]21`, the Potency result is “inactive”.

A further experiment in a line: A High-Content qHTS Against Drug Library for the Identification of Small Molecules that Inhibit DYT1 Early Onset Primary Dystonia-Associated Cell Pathology (AID 1645839). Note: potency is the fitted concentration of half-maximal effect. The following applies: HEK293 Flp-In EGFP-delE TorsinA, punctate imaging, 48 h; series mostly up to 46.1 µM. The essentials: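 Induced EGFP-delE TorsinA cells are imaged after 48 h of compound treatment. Punctate fusion-protein distribution gives the %pathology value, while nuclei counts flag toxicity. Wild-type EGFP-hTOR1A cells define the normal pattern.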
With `CN1CCN(C2=Nc3ccccc3Sc3ccc(Cl)cc32)CC1`, the Potency entry is “inactive”.

As for `CN1CCN(C2=Nc3cc(F)ccc3Cc3ccccc32)CC1`, the Potency result is “inactive”.

For `CCN1CCN(C(=O)N[C@@H](C(=O)N[C@@H]2C(=O)N3C(C(=O)O)=C(CSc4nnnn4C)CS[C@H]23)c2ccc(O)cc2)C(=O)C1=O`, the Potency entry is “inactive”.

Regarding `O=C(CCN1CCN2CCCC2C1)N1c2ccccc2Sc2ccc(Cl)cc21` (stereo unspecified), the Potency result is “inactive”.

Regarding `Cc1ccc(S(=O)(=O)NC(=O)NC2CCCC2)cc1`, the Potency result was “inactive”.

Take `Nc1ccc(C(=O)NCC(=O)O)cc1`: the Potency entry was “inactive”.

Take `CC1(C)OC[C@@H]2O[C@@]3(C(=O)O)OC(C)(C)O[C@H]3[C@@H]2O1`: the Potency entry was “inactive”.

As to `O=C(O)c1ccc(S(=O)(=O)N(Cl)Cl)cc1`, the Potency entry was “inactive”.

With `CCCCNc1ccc(C(=O)OCCOCCOCCOCCOCCOCCOCCOCCOCCOC)cc1`, the Potency entry is “inactive”.

Regarding `FC(F)(F)C(F)(F)C(F)(F)C(F)(F)C(F)(F)C(F)(F)C(F)(F)C(F)(F)Br`, the Potency entry was “inactive”.

As to `C/C=C/c1ccc(O)c(OC)c1`, the Potency result was “inactive”.

As to `CCCCNC(=O)NS(=O)(=O)c1ccc(N)cc1`, the Potency result is “inactive”.

Consider `C[N+]12CCC(CC1)C(OC(=O)C(O)(c1ccccc1)c1ccccc1)C2` (stereo unspecified), for which the Potency result is “inactive”.

For the molecule `CCCCN=C(N)N=C(N)N`, the Potency result was “inactive”.

As to `Cc1cc(C)cc(OCC2CNC(=O)O2)c1` (stereo unspecified), the Potency entry was “inactive”.

`CN1CCN(CCC(=O)N2c3ccccc3Sc3ccc(C(F)(F)F)cc32)CC1`: the Potency was 3.16 µM (active).

In the case of `CCCc1ncc(C[n+]2ccccc2C)c(N)n1`, the Potency result was “inactive”.

For the molecule `CC(=O)Oc1ccc(C)cc1`, the Potency result is “inactive”.

As to `C[C@]12CCC(=O)C=C1C=C[C@@H]1[C@@H]2CC[C@@]2(C)[C@H]1CC[C@@]21CCC(=O)O1`, the Potency entry was “inactive”.

As to `CCCCCCCCOc1ccc(C(=O)c2ccccc2)c(O)c1`, the Potency entry was “inactive”.

Regarding `CCN(CC)CCOC(=O)C1(c2ccccc2)CCCC1`, the Potency entry was “inactive”.

In the case of `CC(C)n1c(/C=C/[C@@H](O)C[C@@H](O)CC(=O)O)c(-c2ccc(F)cc2)c2ccccc21`, the Potency entry was “inactive”.

Consider `N[C@H](C(=O)O)[C@@H](O)c1ccc(O)c(O)c1`, for which the Potency result is “inactive”.

`O=C(Nc1ncc([N+](=O)[O-])s1)c1cccs1`: the Potency result is “inactive”.

With `O=C(O)C1(C(=O)O)CCC1.[NH2-].[NH2-].[Pt+2]`, the Potency entry is “inactive”.

`NC1CCN(c2nc3c(cc2F)c(=O)c(C(=O)O)cn3-c2ccc(F)cc2F)C1` (stereo unspecified): the Potency result was “inactive”.

`COc1cc(NS(=O)(=O)c2ccc(N)cc2)ncn1`: the Potency result was “inactive”.

As for `CC1CCc2c(N3CCC(O)CC3)c(F)cc3c(=O)c(C(=O)O)cn1c23` (stereo unspecified), the Potency result is “inactive”.

In the case of `CC(=O)N[C@@H](CCC(=O)O)C(=O)O`, the Potency entry was “inactive”.

Take `CCN(CC)CCOC(=O)C(Cc1cccc2ccccc12)CC1CCCO1` (stereo unspecified): the Potency result is “inactive”.
